Bioassay records as filed in PubChem.
Giardia killer: kills Giardia lamblia | Giardia lamblia trophozoite viability | AID 540267 | activity change, % at 7.66 µM, hits read low | actives 0.15% (n = 340,000); in the data active = activity change below about -80%; inconclusive = between about -30% and that limit;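 note: parasites exposed to compound for two days anaerobically before the ATP read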
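Each well holds 100 Giardia trophozoites and compound. After two days (48 hrs) at 37 deg C in anaerobic conditions, ATP is quantified by luminescence.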
DT40 TDP1 CPT: DT40-hTDP1 cell growth loss with CPT; actives 12% (n = 420,000); Potency, µM (doses to about 46.2 µM), without a hit: top-dose activity change, negative = growth inhibition, most hits filed as inhibitors; AID 686979; chicken DT40 Tdp1-/-;hTDP1 cells + 20 nM CPT, ATP luminescence, 48 h; note: potency is the fitted concentration of half-maximal effect; nearly all actives have a fitted effect of over 55% in size
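Cell growth measured by CellTiter-Glo luminescence after a minimum 48 h, 37 C compound exposure with 20 nM CPT in Tdp1-knockout DT40 cells stably expressing hTDP1, seeded 400/well; qHTS titration format.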
ELG1 DNA repair: blocks ELG1-dependent DNA repair in HEK293T cells; HEK293T ELG1-luciferase reporter, luminescence, 16 h; DNA damage induced by 5-fluorouridine; Potency, µM (highest dose often 46.1 µM), inactives show at the top dose activity change, negative = inhibition, usual class: inhibitors; AID 504467; actives 2.3% (n = 330,000); note: potency is the fitted concentration of half-maximal effect; nearly all actives have a fitted effect of over 55% in size
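5-Fluorouridine DNA damage + compound/DMSO, 2,000 cells/well, 16 h, 37 °C/5% CO2. ONE-Glo, 30 min RT, luminescence. Readout = decrease in reporter signal.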
IL1B secr inh: inflammasome signaling inhibition, IL-1 beta readout | activity change, % at 57.5 µM | actives 4.7% (n = 360,000) | THP-1 LPS/ATP IL-1B secretion, AlphaLISA, 16 h; stronger effect = lower value; in the data active = activity change below about -50%; inconclusive = mostly about -30% to -49%
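THP-1 cells pretreated 1 hr with compounds (up to 57.5 uM final), then stimulated with LPS (250 ng/mL final) plus ATP (1.25 mM final); secreted IL-1B measured by AlphaLISA after 16 hr, decreased signal indicating inhibition.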
DT40 TDP1 no CPT: qHTS for Inhibitors of human tyrosyl-DNA phosphodiesterase 1 (TDP1): qHTS in cells in absence of CPT | DT40 Tdp1-/- hTDP1 cells, no CPT, ATP luminescence, 48 h | Potency, µM (doses to about 46.2 µM), for the others: top-dose activity change, negative = growth inhibition, hits mostly inhibitors | actives 15% (n = 420,000) | AID 686978, 2013; note: potency is the fitted concentration of half-maximal effect; nearly all actives have a fitted effect of over 55% in size
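No-CPT arm: Tdp1-/-;hTDP1 DT40 cells (400/well) plus compounds, incubated ≥48 hr at 37 °C. Readout CellTiter-Glo luminescence.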
TDP1 inh: blocks human tyrosyl-DNA phosphodiesterase 1. recombinant TDP1, AlphaScreen DNA substrate cleavage. actives 0.28% (n = 350,000). AID 485290. Potency, µM (titrated, usually from 130 µM), inactives show at the highest dose activity change, negative = inhibition, usual class: inhibitors. Q9NUW8; note: potency is the fitted concentration of half-maximal effect; nearly all actives have a fitted effect of over 40% in size
Target sequence (Q9NUW8 whole entry, looked up): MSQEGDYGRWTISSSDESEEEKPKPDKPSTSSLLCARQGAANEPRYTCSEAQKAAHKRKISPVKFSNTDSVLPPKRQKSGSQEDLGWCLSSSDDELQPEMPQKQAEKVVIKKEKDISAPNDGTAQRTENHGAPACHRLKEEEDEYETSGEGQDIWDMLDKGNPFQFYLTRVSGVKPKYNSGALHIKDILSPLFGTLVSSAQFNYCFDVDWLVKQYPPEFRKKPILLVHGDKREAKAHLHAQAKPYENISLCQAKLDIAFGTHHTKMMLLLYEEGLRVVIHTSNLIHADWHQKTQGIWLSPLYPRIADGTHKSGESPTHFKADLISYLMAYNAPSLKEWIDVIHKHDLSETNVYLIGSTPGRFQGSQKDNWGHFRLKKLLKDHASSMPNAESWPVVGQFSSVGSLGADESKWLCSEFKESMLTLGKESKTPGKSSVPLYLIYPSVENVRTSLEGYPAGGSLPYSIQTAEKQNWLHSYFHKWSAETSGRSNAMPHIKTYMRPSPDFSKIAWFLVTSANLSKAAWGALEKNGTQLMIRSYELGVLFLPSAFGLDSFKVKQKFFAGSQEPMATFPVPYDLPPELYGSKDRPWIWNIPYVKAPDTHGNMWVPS
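E. coli-derived human Tdp1, 1 nM final. Cpd preinc 15 min RT; substrate 15 nM final, 5 min RT; AS bead mix 10 ug/ml final, 10 min RT. Signal loss = tyrosine-FITC cleavage. No-enzyme wells = max signal.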
* hit, by the source's call; ? = inconclusive; . = no result given; [ ] = another dose, or the depositor's remark. Hits are enriched below; roughly 19% of the tested compounds scored in any of these assays. Unless noted, calls come from the whole dose curve; as a rule, active = well fitted curve in the direction sought with a large enough effect; inconclusive = small, poorly fitted or top-dose-only effect, or another doubt; inactive = no such curve, though single readings can be large; an effect the other way counts as inactive or inconclusive. % is set by controls: 0 for no effect and ±100 for the full control effect.

SMILES	Giardia killer	DT40 TDP1 CPT	ELG1 DNA repair	IL1B secr inh	DT40 TDP1 no CPT	TDP1 inh
CCOc1cc(-c2sc(Nc3cc(C)ccc3OC)n[n+]2-c2ccccc2)ccc1OC	0	15µM*	-21%	3	16µM*	.
O=C(/C=C/c1cccs1)Nc1ccc(N2CCOCC2)c(S(=O)(=O)Nc2cc(Cl)ccc2Cl)c1	-22	?	?	-2	23µM*	3%
O=C(CSc1nc2[nH]ncc2c(=O)n1-c1ccccc1)c1ccc2c(c1)OCCO2	2	?	?	-54*	?	6%
COc1ccc(/C=C/C(=O)Nc2ccccc2C(F)(F)F)cc1OC	-7	15%	12%	17	-2%	-1%
CCOc1cc(/C=N/NC(=O)c2ccccc2OCc2ccc(F)cc2)ccc1O	26	?	5.8µM*	-8	13µM*	1%
O=C(NCC[C@@H]1CC[C@@H](NS(=O)(=O)c2ccccc2)[C@@H](CO)O1)c1cc(Cl)cc(Cl)c1	.	?	.	-29	?	.
CCOC(=O)c1c(NC(=O)c2ccco2)sc2c1CCCC2	-6	?	2%	17	?	0%
Cc1ccc(C(=O)N/N=C/c2cn(Cc3ccccc3)c3ccccc23)cn1	38	?	6.5µM*	11	21µM*	7%
CCOCCCn1c(SCC(=O)Nc2ccc(OC)cc2)nc2ccccc2c1=O	24	?	?	-14	18µM*	.
COc1ccc(Cc2nnc(NC(=O)c3ccc(OC)c(OC)c3)s2)cc1	33	23µM*	-18%	28	23µM*	.
CCOC(=O)c1ccc(NS(=O)(=O)c2ccc3c(c2)OCCO3)cc1	.	13µM*	.	.	29µM*	-2%
CN1CCN(c2cc(N3CCc4ccccc4C3)c(F)cc2[N+](=O)[O-])CC1	-11	16µM*	1%	-51*	21µM*	7%
Nc1ccc2nc(-c3ccccc3)cnc2c1	-29	0%	.	-4	-23%	.
Cc1nnc(SCc2ccccc2Cl)c2cc3sccc3n12	.	?	.	.	?	-13%
NC(=O)[C@@H]1CC2(CC(c3cccc(NC(=O)COc4ccc(Cl)cc4)c3)=NO2)CN1C(=O)COc1ccc(Cl)cc1 (some centres undefined)	-2	?	?	-55*	12µM*	7%
CC(=O)c1ccc(N2CCN(C(=S)Nc3ccccc3)CC2)cc1	7	?	-4%	-10	21µM*	0%
Cc1cc(C#N)c(C)n1-c1cc(S(=O)(=O)N2CCOCC2)ccc1N1CCCC1	9	16µM*	.	-9	15µM*	5%
Nc1nc(Cl)nc2ccc(Br)cc12	20	?	?	22	12µM*	4%
CS(=O)(=O)N1CCN(c2ccccc2[N+](=O)[O-])CC1	-3	0%	5%	14	-1%	2%
COc1ccc(C2C3C=CCCC3(C)C(=O)N2Cc2ccccc2)cc1Cl (centres undefined)	-7	.	.	.	.	7%
OCCNc1nc2ccccc2n1CCN1CCCCC1	8	-13%	-3%	-7	2%	-9%[56.1 µM]
COc1ccc(C(=O)N/N=C/c2ccc(OC)c(OS(=O)(=O)c3ccccc3)c2)cc1	9	-60%	?	0	16µM*	4%
Cc1ccc(S(=O)(=O)N2CCN(C(=O)COC(=O)c3oc4ccccc4c3C)CC2)cc1	12	-24%	12%	1	?	-8%
CC(OC(=O)c1ccc(Cl)c(S(=O)(=O)N2CCCC2)c1)C(=O)NC1CCCCC1C (centres undefined)	.	.	0%	.	.	3%
O=C(CCc1c[nH]c2ccccc12)N1CCC(n2c(C3CCCO3)nc3cc(C(F)(F)F)ccc32)CC1 (centres undefined)	.	10%[9.04 µM]	.	.	-13%	.
SMILES	Giardia killer	DT40 TDP1 CPT	ELG1 DNA repair	IL1B secr inh	DT40 TDP1 no CPT	TDP1 inh
COc1ccc([N+](=O)[O-])cc1Nc1c2ccccc2nc2ccccc12	17	2.6µM*	-27%	-29	2.6µM*	-3%
CC(=O)c1cccc(NC(=O)CCn2nc(C)c(S(=O)(=O)N3CCCCC3)c2C)c1	.	?	.	.	?	-1%
O=C(Cc1ccccc1)Nc1nc(-c2cccs2)cs1	-4	?	?	-18	-28%	2%
CCc1cc2c(=O)c(-c3ccc4c(c3)OCCO4)coc2c(CN2CCCCC2C)c1O (centres undefined)	-19	1.8µM*	6%	?	1.5µM*	8%
COc1cc(NS(=O)(=O)c2c(C)[nH]c(C)c2C(=O)N2CCCCC2)cc(OC)c1OC	-8	-13%	-18%	4	-3%	-1%
O=C(O)CSc1cc(C(F)(F)F)nc(-c2ccccn2)n1	-20	-40%	2%	38	1%	4%
CCN(CC)c1sc(S(=O)(=O)c2ccccc2)nc1S(=O)(=O)c1ccc(C)cc1	.	?	.	.	15µM*	5%
O=S(=O)(NCC(c1cccs1)S(=O)(=O)c1ccccc1)c1ccc(F)cc1 (centres undefined)	.	1.6µM*	.	.	2.3µM*	5%
COc1cccc(NC(=S)NC2CC3CCCC(C2)N3CC(C)C)c1 (centres undefined)	-12	?	10%	-16	16µM*	-5%
Cc1c(C(=O)NCCN(C)C)oc2c1-c1nn(Cc3ccccc3Cl)cc1CC2	.	?	.	.	?	4%
COc1ccc(C)cc1NC1=C(Cl)C(=O)N(C2CCCCC2)C1=O	-9	?	?	4	12µM*	4%
CC(=O)c1ccccc1NC(=O)C1CCCN(C(=O)c2ccc(Cl)cc2)C1 (centres undefined)	-11	?	-2%	27	?	0%
CCOC(=O)c1ccc(NC(=O)c2sc3nc(N4CCOCC4)c4c(c3c2N)CCCC4)cc1	3	?	-3%	17	16µM*	1%
CCOC(=O)C(=CNc1cc(OC)ccc1-n1cccc1)C(=O)OCC	30	?	?	?	21µM*	5%
Cc1nnc(N2CCC(C(=O)NCc3ccc(F)cc3)CC2)c2nn(-c3ccc(Cl)cc3)c(C)c12	.	16µM*	.	.	?	-6%
O=C(Nc1cc2ccc(O)cc2oc1=O)c1ccccc1	.	-1%	.	.	-18%	0%
CC(C)(CNC(=O)c1cnn(-c2nccc(-c3ccccc3F)n2)c1C1CC1)N1CCOCC1	.	-14%[9.04 µM]	.	.	?	.
COc1cc2[nH]c(=S)nc(NCc3ccc(C)cc3)c2cc1OC	20	?	-20%	-8	23µM*	.
Cc1ccc(NC(=O)COC(=O)c2ccc3c(c2)NC(=O)C2CCCN32)cc1 (centres undefined)	13	16µM*	-12%	6	?	-1%
CC(C)Cn1c(SCC(=O)N2CCOCC2)nc2ccccc2c1=O	-7	-4%	-2%	?	14%	2%
COc1ccccc1-c1c(C(F)(F)F)oc2cc(OC(=O)c3ccccc3[N+](=O)[O-])ccc2c1=O	-6	?	16%	-7	26µM*	6%
